Drawing on publication PMC5515408, “Sequence-specific DNA binding by MYC/MAX to low-affinity non-E-box motifs”, this text covers binding signal for 38 sequences.

Whole data set: some 5,000 sequences, median “log2 normalized fluorescence” near 0.089, cut for the highest 2% near 0.81. Shown is part of a subset that was picked to be rich in the highest values.

Chain of MYC (p64);MAX (p21), in MYC:MAX (P01106 16-454, chain 1 of 2): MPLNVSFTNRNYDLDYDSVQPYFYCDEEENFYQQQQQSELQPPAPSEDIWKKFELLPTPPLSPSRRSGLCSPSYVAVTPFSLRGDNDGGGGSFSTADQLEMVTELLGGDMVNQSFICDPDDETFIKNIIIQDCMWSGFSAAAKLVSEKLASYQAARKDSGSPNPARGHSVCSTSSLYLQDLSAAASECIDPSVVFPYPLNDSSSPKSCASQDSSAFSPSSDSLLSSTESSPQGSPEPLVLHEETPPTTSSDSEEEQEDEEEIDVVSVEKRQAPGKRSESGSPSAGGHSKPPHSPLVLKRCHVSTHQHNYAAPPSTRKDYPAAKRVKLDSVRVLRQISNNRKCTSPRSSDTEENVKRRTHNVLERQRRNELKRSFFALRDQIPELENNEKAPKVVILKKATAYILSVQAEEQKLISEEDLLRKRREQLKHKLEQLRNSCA
Chain of MYC (p64);MAX (p21), in MYC:MAX (P61244 other isoform, or with tags, fused parts or gaps |, chain 2 of 2): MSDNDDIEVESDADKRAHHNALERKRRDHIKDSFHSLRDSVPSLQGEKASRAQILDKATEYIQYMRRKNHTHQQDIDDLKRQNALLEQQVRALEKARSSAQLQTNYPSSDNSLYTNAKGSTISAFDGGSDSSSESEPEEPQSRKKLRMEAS

The target in this assay is MYC (p64);MAX (p21), in MYC:MAX (human;human, UniProt P01106-1;P61244-2 1-439;1-151, |). In words: protein-binding microarray (anti-MAX antibody); PBM: 15 mM Tris-HCl pH 7.5, 100 mM KCl, 0.075% NP40, 7.5 mM beta-mercaptoethanol, 375 ng/ul BSA, 8 ng/ul poly(dA-dT):(dA-dT), 550 ng complex, 60 min, room tempe; high values mean tight binding. As to conditions: protein: recombinant;recombinant; tags: 6xHis;6xHis; copies: 1;1; label: 3' end of printed strand (linker) attached to glass slide; dsDNA, one strand shown. The method in brief:
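Recombinant His-tagged human MYC:MAX or MAX:MAX dimers (550 ng, expressed in E. coli) were incubated for 60 min at room temperature in Tris-KCl buffer, pH 7.5, with NP40, BSA and poly(dA-dT) competitor. The custom Agilent glass array held ~5000 unique 12-nt sequences, each spotted in triplicate and made double-stranded by primer extension. Bound protein was detected with anti-MAX and secondary antibodies and scanned at 543 nm. Binding is reported as log2 normalized fluorescence.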
As to “CCGGCTGACACGTGTTATTAATAGCTAAGATTACTATATCGACG”, the binding signal was 0.722 log2 normalized fluorescence.
The same measure for “CCGGCTCACACGATGTATTAATAGCTAAGATTACTATATCGACG”: 0.603 log2 normalized fluorescence.
Turning to “CCGGCTGAGCTCCCGTATTAATAGCTAAGATTACTATATCGACG”, the binding signal is 0.0359 log2 normalized fluorescence.
Turning to “CCGGCTGAATTACTGTATTAATAGCTAAGATTACTATATCGACG”, the binding signal is 0.0701 log2 normalized fluorescence.
The same measure for “CCGGCTGACGCGGAGTATTAATAGCTAAGATTACTATATCGACG”: 0.127 log2 normalized fluorescence; for “CCGGCTGAGGTGACGTATTAATAGCTAAGATTACTATATCGACG”: 0.0346 log2 normalized fluorescence.
For the sequence “CCGGCTGAAAAAGGGTATTAATAGCTAAGATTACTATATCGACG”, the binding signal is -0.0246 log2 normalized fluorescence.
The same measure for “CCGGCTGAAAGGCCGTATTAATAGCTAAGATTACTATATCGACG”: 0.17 log2 normalized fluorescence; for “CCGGCTGACACGTGAACTTAATAGCTAAGATTACTATATCGACG”: 0.796 log2 normalized fluorescence; for “CCGGCTGAAAGGGGGTATTAATAGCTAAGATTACTATATCGACG”: 0.83 log2 normalized fluorescence.
Next, “CCGGCTGAAAGAGTGTATTAATAGCTAAGATTACTATATCGACG”: 0.0309 log2 normalized fluorescence.
For “CCGGCTTACACGTGATATTAATAGCTAAGATTACTATATCGACG”, the binding signal was 0.75 log2 normalized fluorescence.
The same measure for “CCGGCTGAACTCGAGTATTAATAGCTAAGATTACTATATCGACG”: 0.253 log2 normalized fluorescence; for “CCGGCTGAAATCGCGTATTAATAGCTAAGATTACTATATCGACG”: 0.18 log2 normalized fluorescence.
Next, “CCGGCTGAAACGTGGTCTTAATAGCTAAGATTACTATATCGACG”: 0.74 log2 normalized fluorescence.
Consider “CCGGCTGGCACGTGCTATTAATAGCTAAGATTACTATATCGACG”, for which the binding signal is 0.722 log2 normalized fluorescence.
For the sequence “CCGGCTGGAGCGTGGTATTAATAGCTAAGATTACTATATCGACG”, the binding signal was 0.418 log2 normalized fluorescence.
“CCGGCTGACGACAGGTATTAATAGCTAAGATTACTATATCGACG”: the binding signal was 0.106 log2 normalized fluorescence.
The same measure for “CCGGCTGACCTTGAGTATTAATAGCTAAGATTACTATATCGACG”: 0.204 log2 normalized fluorescence; for “CCGGCGTTCACGTGGTATTAATAGCTAAGATTACTATATCGACG”: 0.664 log2 normalized fluorescence; for “CCGGCCGACGCGTGGTATTAATAGCTAAGATTACTATATCGACG”: 0.626 log2 normalized fluorescence.
The same measure for “CCGGCTGTCCCCTGGTATTAATAGCTAAGATTACTATATCGACG”: -0.00889 log2 normalized fluorescence; for “CCGGCTATTACGTGGTATTAATAGCTAAGATTACTATATCGACG”: 0.323 log2 normalized fluorescence; for “CCGGCTGACACGTGGGATTAATAGCTAAGATTACTATATCGACG”: 0.669 log2 normalized fluorescence.
Consider “CCGGCTGACCTCTGGTATTAATAGCTAAGATTACTATATCGACG”, for which the binding signal was -0.0273 log2 normalized fluorescence.
“CCGGCTGTCACGTGCTATTAATAGCTAAGATTACTATATCGACG”: the binding signal was 0.591 log2 normalized fluorescence.
The same measure for “CCGGCGTATACGTGGTATTAATAGCTAAGATTACTATATCGACG”: 0.202 log2 normalized fluorescence; for “CCGGCTGACACGTCTTATTAATAGCTAAGATTACTATATCGACG”: 0.308 log2 normalized fluorescence; for “CCGGCAGACATGTGGTGTTAATAGCTAAGATTACTATATCGACG”: 0.734 log2 normalized fluorescence.
The same measure for “CCGGCTGAACATACGTATTAATAGCTAAGATTACTATATCGACG”: 0.202 log2 normalized fluorescence; for “CCGGCGCCCACGTGGTATTAATAGCTAAGATTACTATATCGACG”: 0.862 log2 normalized fluorescence.
For the sequence “CCGGCTGACACGTGTGATTAATAGCTAAGATTACTATATCGACG”, the binding signal is 0.872 log2 normalized fluorescence.
As for “CCGGCTCACACGTGGTATTAATAGCTAAGATTACTATATCGACG”, the binding signal was 0.998 log2 normalized fluorescence.
With “CCGGCTAACACGCGGTATTAATAGCTAAGATTACTATATCGACG”, the binding signal is 0.819 log2 normalized fluorescence.
The same measure for “CCGGCTGAACGGTTGTATTAATAGCTAAGATTACTATATCGACG”: 0.123 log2 normalized fluorescence; for “CCGGCATTCACGTGGTATTAATAGCTAAGATTACTATATCGACG”: 0.958 log2 normalized fluorescence.
The same measure for “CCGGCTGAATTCCCGTATTAATAGCTAAGATTACTATATCGACG”: 0.003 log2 normalized fluorescence; for “CCGGCTGAGTGTGAGTATTAATAGCTAAGATTACTATATCGACG”: 0.101 log2 normalized fluorescence.
